The campaign covered roughly 5,500 compounds. About 2,000 (36%) were called active. Another 18% or so got no clear call; they are omitted. No stated cut-off is given here; in the data, active means normalized growth mostly below about 0.91 (no sharp cut-off); inconclusive means no clear call, values can overlap the other calls; inactive means mostly above about 0.92. The list shows a part of the results.
Experiment: chemical genetic growth profiling, strain panel (AID 1159580);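 further: tested at 20 µM; growth read once vehicle control cultures reached saturation at 30 °C; 1 = growth at the plate median or of vehicle wells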
Details: growth OD

Measured: normalized growth

CCOC(=O)[C@H](CCc1ccccc1)N[C@@H](C)C(=O)N1[C@H](C(=O)O)C[C@@H]2CCC[C@@H]21
inactive: S. cerevisiae deletion strains, locus YJR075W, strain HOC1, stronger effect = lower value 0.998 | S. cerevisiae deletion strains, locus YKL009W, strain mrt4, stronger effect = lower value 1.01 | S. cerevisiae deletion strains, locus YKL068W, stronger effect = lower value 1.02 | S. cerevisiae deletion strains, locus YKL085W, strain MDH1 (second series), stronger effect = lower value 1.02 | S. cerevisiae deletion strains, locus YKL085W, strain MDH1, stronger effect = lower value 1.02 | S. cerevisiae deletion strains, locus YKL160W, strain elf1, stronger effect = lower value 0.981 | S. cerevisiae deletion strains, locus YKL190W, strain CNB1, stronger effect = lower value 1.01 | S. cerevisiae deletion strains, locus YKR001C, strain vps1, stronger effect = lower value 1.02 | S. cerevisiae deletion strains, locus YKR026C, strain gcn3, stronger effect = lower value 0.98 | S. cerevisiae deletion strains, locus YKR091W, strain srl3, stronger effect = lower value 0.985 | S. cerevisiae deletion strains, locus YLL001W, strain dnm1, stronger effect = lower value 0.989 | S. cerevisiae deletion strains, locus YLL026W, stronger effect = lower value 0.991 | S. cerevisiae deletion strains, locus YLL041C, strain sdh2, stronger effect = lower value 0.982 | S. cerevisiae deletion strains, locus YLR027C, strain aat2, stronger effect = lower value 0.992 | S. cerevisiae deletion strains, locus YLR039C, strain RIC1, stronger effect = lower value 1.06 | S. cerevisiae deletion strains, locus YLR058C, strain SHM2, stronger effect = lower value 1.01 | S. cerevisiae deletion strains, locus YLR102C, strain apc9, stronger effect = lower value 1.02 | S. cerevisiae deletion strains, locus YLR113W, strain HOG1, stronger effect = lower value 0.98 | S. cerevisiae deletion strains, locus YLR221C, strain rsa3, stronger effect = lower value 1 | S. cerevisiae deletion strains, locus YLR258W, strain gsy2, stronger effect = lower value 0.991 | S. cerevisiae deletion strains, locus YLR262C, strain YPT6 (second series), stronger effect = lower value 0.967 | S. cerevisiae deletion strains, locus YLR262C, strain YPT6, stronger effect = lower value 1.08 | S. cerevisiae deletion strains, locus YLR268W, strain sec22, stronger effect = lower value 1.02 | S. cerevisiae deletion strains, locus YLR320W, strain mms22, stronger effect = lower value 0.975 | S. cerevisiae deletion strains, locus YLR330W, strain CHS5, stronger effect = lower value 1.01 | S. cerevisiae deletion strains, locus YLR342W, strain FKS1 (second series), stronger effect = lower value 1.02 | S. cerevisiae deletion strains, locus YLR342W, strain FKS1, stronger effect = lower value 0.989 | S. cerevisiae deletion strains, locus YLR357W, strain rsc2, stronger effect = lower value 0.978 | S. cerevisiae deletion strains, locus YLR370C, strain arc18, stronger effect = lower value 0.98 | S. cerevisiae deletion strains, locus YLR371W, strain rom2, stronger effect = lower value 1.01 | S. cerevisiae deletion strains, locus YLR384C, strain iki3, stronger effect = lower value 0.984 | S. cerevisiae deletion strains, locus YLR418C, strain cdc73, stronger effect = lower value 1.06 | S. cerevisiae deletion strains, locus YML016C, strain PPZ1, stronger effect = lower value 1.02 | S. cerevisiae deletion strains, locus YML032C, strain rad52, stronger effect = lower value 1.02 | S. cerevisiae deletion strains, locus YML120C, strain ndi1, stronger effect = lower value 0.993 | S. cerevisiae deletion strains, locus YML124C, strain tub3, stronger effect = lower value 1.02 | S. cerevisiae deletion strains, locus YMR058W, strain fet3, stronger effect = lower value 0.99 | S. cerevisiae deletion strains, locus YMR078C, strain ctf18, stronger effect = lower value 1.03 | S. cerevisiae deletion strains, locus YMR125W, strain sto1, stronger effect = lower value 0.976 | S. cerevisiae deletion strains, locus YMR129W, stronger effect = lower value 0.979 | S. cerevisiae deletion strains, locus YMR205C, strain PFK2, stronger effect = lower value 0.981 | S. cerevisiae deletion strains, locus YMR223W, strain ubp8, stronger effect = lower value 1.02 | S. cerevisiae deletion strains, locus YMR231W, strain pep5, stronger effect = lower value 0.978 | S. cerevisiae deletion strains, locus YMR263W, strain SAP30, stronger effect = lower value 1.02 | S. cerevisiae deletion strains, locus YMR307W, strain GAS1, stronger effect = lower value 1.04 | S. cerevisiae deletion strains, locus YNL067W, strain RPL9B, stronger effect = lower value 1.01 | S. cerevisiae deletion strains, locus YNL071W, strain lat1, stronger effect = lower value 0.975 | S. cerevisiae deletion strains, locus YNL128W, strain TEP1, stronger effect = lower value 1 | S. cerevisiae deletion strains, locus YNL153C, strain GIM3, stronger effect = lower value 1.01 | S. cerevisiae deletion strains, locus YNL183C, strain NPR1, stronger effect = lower value 0.968 | S. cerevisiae deletion strains, locus YNL209W, strain ssb2, stronger effect = lower value 0.981 | S. cerevisiae deletion strains, locus YNL233W, strain BNI4, stronger effect = lower value 1 | S. cerevisiae deletion strains, locus YNL248C, strain rpa49, stronger effect = lower value 0.986 | S. cerevisiae deletion strains, locus YNL250W, strain rad50, stronger effect = lower value 1.03 | S. cerevisiae deletion strains, locus YNL271C, strain bni1, stronger effect = lower value 1.02 | S. cerevisiae deletion strains, locus YNL298W, strain CLA4, stronger effect = lower value 1.03 | S. cerevisiae deletion strains, locus YNL307C, strain MCK1, stronger effect = lower value 1.02 | S. cerevisiae deletion strains, locus YNL322C, strain KRE1 (second series), stronger effect = lower value 0.982 | S. cerevisiae deletion strains, locus YNL322C, strain KRE1, stronger effect = lower value 1.01 | S. cerevisiae deletion strains, locus YNR049C, strain mso1, stronger effect = lower value 0.985 | S. cerevisiae deletion strains, locus YNR052C, strain pop2, stronger effect = lower value 1.01 | S. cerevisiae deletion strains, locus YOL006C, strain TOP1, stronger effect = lower value 1.03 | S. cerevisiae deletion strains, locus YOL012C, strain htz1 1.2 | S. cerevisiae deletion strains, locus YOL147C, strain pex11, stronger effect = lower value 1.01 | S. cerevisiae deletion strains, locus YOR001W, strain rrp6, stronger effect = lower value 0.997 | S. cerevisiae deletion strains, locus YOR061W, strain CKA2, stronger effect = lower value 1.01 | S. cerevisiae deletion strains, locus YOR069W, strain VPS5, stronger effect = lower value 1 | S. cerevisiae deletion strains, locus YOR070C, strain gyp1, stronger effect = lower value 0.991 | S. cerevisiae deletion strains, locus YOR080W, strain dia2, stronger effect = lower value 0.982 | S. cerevisiae deletion strains, locus YOR083W, strain WHI5, stronger effect = lower value 0.984 | S. cerevisiae deletion strains, locus YOR106W, strain vam3, stronger effect = lower value 1.01 | S. cerevisiae deletion strains, locus YOR136W, strain idh2, stronger effect = lower value 1.02 | S. cerevisiae deletion strains, locus YOR144C, strain elg1, stronger effect = lower value 1.02 | S. cerevisiae deletion strains, locus YOR184W, strain ser1, stronger effect = lower value 1.03 | S. cerevisiae deletion strains, locus YOR231W, strain MKK1, stronger effect = lower value 0.983 | S. cerevisiae deletion strains, locus YOR265W, strain rbl2, stronger effect = lower value 0.979 | S. cerevisiae deletion strains, locus YOR270C, strain vph1, stronger effect = lower value 1.03 | S. cerevisiae deletion strains, locus YOR290C, strain snf2, stronger effect = lower value 0.988 | S. cerevisiae deletion strains, locus YOR316C, strain cot1, stronger effect = lower value 1.02 | S. cerevisiae deletion strains, locus YPL051W, strain arl3, stronger effect = lower value 0.987 | S. cerevisiae deletion strains, locus YPL055C, strain LGE1, stronger effect = lower value 1.02 | S. cerevisiae deletion strains, locus YPL078C, strain atp4, stronger effect = lower value 0.977 | S. cerevisiae deletion strains, locus YPL106C, strain sse1, stronger effect = lower value 0.988 | S. cerevisiae deletion strains, locus YPL240C, strain hsp82, stronger effect = lower value 0.984 | S. cerevisiae deletion strains, locus YPL241C, strain CIN2, stronger effect = lower value 0.999 | S. cerevisiae deletion strains, locus YPL256C, strain CLN2, stronger effect = lower value 0.973 | S. cerevisiae deletion strains, locus YPR119W, strain clb2, stronger effect = lower value 1.01 | S. cerevisiae deletion strains, locus YPR141C, strain kar3, stronger effect = lower value 1.03 | S. cerevisiae deletion strains, locus YPR163C, strain tif3, stronger effect = lower value 1.01 | S. cerevisiae deletion strains, locus YPR167C, strain met16, stronger effect = lower value 1.02 | S. cerevisiae deletion strains, strain wtn01, stronger effect = lower value 1.02 | S. cerevisiae strains, strain wild type, stronger effect = lower value 1.01
